RXFP1 agonist: qHTS Assay for Agonists of the Relaxin Receptor RXFP1; hit rate 0.3% among 370,000; Potency, µM (titrated, usually from 57.5 µM), for the others: top-dose activation, most hits filed as activators; Relaxin receptor 1 (Homo sapiens), Q9HBX9; HEK293T-RXFP1 cAMP TR-FRET, 30 min; response scale: percent of porcine relaxin response, buffer zero; further: potency means the concentration at half of the fitted maximal effect; nearly all actives have a fitted effect of over 60% in size
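HEK293 cells stably expressing RXFP1, treated 30 min at 37C with compounds plus PDE4 inhibitor Ro 20174; cAMP measured by HTRF TR-FRET. Normalized to buffer and 29 nM porcine relaxin; EC50 by Hill fit.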
RXFP1 antagonist: qHTS Assay for Antagonists of the Relaxin Receptor RXFP1. hit rate 0.59% among 350,000. Relaxin receptor 1 (Homo sapiens), Q9HBX9. AID 1259400, 2018. activity change, negative = inhibition, % at 57.5 µM. HEK293-RXFP1, relaxin-stimulated cAMP HTRF, 30 min; active compounds read low;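 active means activity change of -60% or lower, but not beyond a set lower limit; inconclusive means change between -60% and -40%, or beyond the set limit; inactive means change above -40%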
Chronic BCR inh: qHTS Assay to Find Inhibitors of Chronic Active B-Cell Receptor Signaling | Potency, µM (top dose mostly 46.1 µM), without a hit: at the top dose activity change, negative = inhibition, most hits filed as inhibitors | hit rate 0.05% among 340,000 | ABC-DLBCL IkBa-CBG/CBR reporter, luminescence ratio, 4 h; active means well fitted inhibition curve with a large enough effect in the signal ratio, with a control signal flat, not every such curve was filed as active; inconclusive means small, poorly fitted or top-dose-only effect, or effect the other way, or a change in a side signal; the % refers to the signal ratio;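 further: potency means the concentration at half of the fitted maximal effect; plate controls were basal doxycycline-induced cells for no effect and cells given 10 µM MG132 for full effect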
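Doxycycline induced both beetle luciferases in TMD8 lymphoma cells; IKK-driven degradation limits the IkappaBalpha-fused green signal, while red luminescence normalises for cell number and nonspecific effects. Compounds tested up to 46 uM, 4 hrs.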
B2AR arrestin: qHTS assay of beta-arrestin-biased ligands of beta2-adrenergic receptor; Beta-2 adrenergic receptor (Homo sapiens), P07550; beta-arrestin recruitment to beta2AR, cell-based reporter; Potency, µM (highest dose often 46.1 µM), without a hit: at the top dose activation, actives largely listed as activators; hit rate 0.02% among 330,000; AID 492947, 2010;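 further: potency means the concentration at half of the fitted maximal effect; 0% = DMSO controls and full agonism = EC100 isoproterenol or metaproterenol; nearly all actives have a fitted effect of over 65% in size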
Target sequence (P07550 whole entry, looked up): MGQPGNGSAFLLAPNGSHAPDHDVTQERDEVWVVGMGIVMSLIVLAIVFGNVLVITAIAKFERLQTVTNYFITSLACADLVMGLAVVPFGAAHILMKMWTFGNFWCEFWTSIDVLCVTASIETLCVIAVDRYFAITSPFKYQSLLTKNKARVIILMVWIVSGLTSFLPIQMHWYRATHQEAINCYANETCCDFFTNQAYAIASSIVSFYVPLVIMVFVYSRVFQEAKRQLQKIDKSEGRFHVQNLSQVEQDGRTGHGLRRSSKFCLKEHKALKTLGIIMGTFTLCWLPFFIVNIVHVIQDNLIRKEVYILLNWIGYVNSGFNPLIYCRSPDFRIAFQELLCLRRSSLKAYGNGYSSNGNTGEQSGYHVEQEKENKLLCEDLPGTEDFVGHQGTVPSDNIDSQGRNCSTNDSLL
* hit, by the source's call; u = inconclusive; x = no result shown; ! = not active in a repeat. Rows were chosen to be rich in hits. Some 0.59% of all compounds tested hit in one or more screens of this group. Unless noted, the call rests on the fitted dose curve; in most records, active means well fitted activation curve with a large enough effect; inconclusive means small, poorly fitted or top-dose-only effect; inactive means flat fitted curve, though single readings scatter. Unless noted, on the % scale 0 is the no-effect control and ±100 the full control effect.

SMILES | RXFP1 agonist | RXFP1 antagonist | Chronic BCR inh | B2AR arrestin
Cc1ccccc1OCC(=O)Nc1ccc(S(=O)(=O)N(Cc2ccccc2)c2ccccc2)cc1 | -3% | -6 | x | x
COc1cc(OC)cc(C(=O)NNC(=O)c2ccccn2)c1 | 0% | -94* | u | 0%
Cc1cc(-c2ccccc2)nc(N/N=C/c2ccc(O)cc2)n1 | -2% | -77* | u | 0%
Cc1[nH]c2ccccc2c1C(=O)COC(=O)c1nccnc1N | 1% | -66* | u | 0%
CC(C)N(CCCNC(=O)Cn1ncc2c([nH]c3ccccc32)c1=O)Cc1ccccc1 | 1% | -75*! | -12% | 0%
CCOC(=O)c1ccc(NC(=O)CCc2c(C)nc3c(c(C)nn3C)c2C)cc1 | 4% | x | x | x
CCCCCCCCCCn1c2c(c(=N)c3c1CCC3)CCC2 | 0% | -69* | u | 0%
CC(=O)c1cccc(NC(=O)CCc2nc3cccnc3n2Cc2cccs2)c1 | -3% | -12 | x | x
O=C(Cn1nc2c(cc1=O)CCCC2)NCc1ccccc1Cl | 2% | 3 | x | x
CCC(Cc1ccccc1)NC(=O)Cn1cccc1C(=O)c1ccccc1 (stereo not given) | 0% | -114* | -5% | 0%
COc1cc2c(cc1OC)C(CC#N)=NC(C)(C)C2 | 0% | -7 | 16µM* | -1%
CCOC(=O)c1c(NC(=O)CCC(=O)O)sc2c1CCCCC2 | 2% | 8 | u | -1%
CS(=O)(=O)c1ccc(S(=O)CC(=O)OCc2ccccc2)c([N+](=O)[O-])c1 (stereo not given) | 1% | -108* | u | 0%
COc1cccc(NC(=O)CSc2nc3c(sc4ccccc43)c(=O)n2CCN(C)C)c1 | 4% | -64* | u | -1%
Cc1cccc(CNC(=O)C(=O)Nc2ccccc2C)c1 | -3% | x | x | x
Cc1ccc(OCC(=O)NNc2c3ccccc3nc3ccccc23)cc1 | 1% | -67* | -1% | 0%
COc1ccc(CCNc2oc(COc3ccc(Cl)cc3)nc2C#N)cc1OC | 0% | -64* | x | x
COc1cccc(CNC(=O)C(=O)Nc2c3c(nn2-c2ccccc2)CSC3)c1 | 4% | -27 | -6% | x
COc1ccc(N(Cc2nnc3n2CCCCC3)C(=O)Nc2cccc(C)c2)cc1Cl | 3% | x | x | x
O=C(CN1CCCC(O)C1)N1c2ccccc2Sc2ccc(C(F)(F)F)cc21 (stereo not given) | 3% | -35 | 5% | 0%
CCCSS/C(CCO)=C(\C)N(C=O)Cc1cnc(C)nc1N | x | 9 | x | x
O=C(CCCCCCCCC#CI)Oc1ccccc1 | x | 2 | x | x
Cc1ccc(C)c(C(=O)NCCN(C)C)c1 | 1% | 7 | 3% | 0%
CCN1C(=O)c2ccccc2S(=O)(=O)c2ccc(C(=O)NCc3ccccc3)cc21 | 4% | x | x | x
O=C(Cc1ccccc1)Nc1cccc(N2C(=O)C=CC2=O)c1 | 3% | -119* | u | 0%
SMILES | RXFP1 agonist | RXFP1 antagonist | Chronic BCR inh | B2AR arrestin
CCNC(=S)N/N=C(\C)c1ccc(Cl)s1 | 3% | -6 | u | -1%
O=C(NCCCN1CCCC1)[C@H](CSCc1ccccc1)N1Cc2ccccc2C1=O | 1% | -60* | 0% | 0%
O=C(CSc1nc2c([nH]c3ccccc32)c(=O)n1-c1ccccc1)c1ccccc1 | -2% | -109* | x | x
O=C(CCOCCOCCOCCOCCC(=O)Nc1c(I)cc(I)c(C(=O)O)c1I)Nc1c(I)cc(I)c(C(=O)O)c1I | x | -9 | x | x
Cc1cc(C)nc(N/N=C/c2ccccc2)n1 | 1% | -1 | u | 0%
CC12CCC(=O)N1C(C(=O)Nc1nc3ccc(Cl)cc3s1)CS2 (stereo not given) | 0% | -60* | u | 0%
Cc1nc(SCC(=O)N2CCN(C(=O)c3cccs3)CC2)c2c(C)c(C)sc2n1 | 17% | -64* | u | -1%
O=c1[nH]cnc2c1c(-c1ccccc1)cn2-c1ccccc1 | 0% | -75* | u | 0%
COc1ccccc1-n1c(/C=C/c2c(C)n(C)c3ccccc23)nc2ccccc2c1=O | 1% | 4 | x | x
Cc1cccc(NC(=O)c2cccc(NC(=O)Cc3cccs3)c2)c1 | 0% | -107* | -25% | 4%
O=[N+]([O-])c1cc(-c2nc(-c3ccccc3)no2)ccc1NC1CCCCC1 | 2% | x | x | x
CCc1ccccc1NC(=O)Cn1c(=O)n(CCc2ccccc2)c(=O)c2sc3ccccc3c21 | 0% | x | x | x
N#CC(C#N)=C1C=CC=CN1/C(=C\c1ccccc1)C(=O)c1cccs1 | 0% | 0 | -2% | 5%
CSc1cccc(NC(=O)c2cnn(-c3ccc(F)cc3)c2-n2cccc2)c1 | -1% | x | x | x
Cc1ccc(-c2ccc3nnc(SCC(=O)NCC4CCCO4)n3n2)cc1 (stereo not given) | 25µM* | 11 | u | 1%
CC1CN(CCCCOc2cccc(Oc3ccccc3)c2)CC(C)O1 (stereo not given) | 2% | -64* | -10% | -1%
COc1ccc2[nH]c3c(=O)n(CCCC(=O)NC4CCC(C)CC4)c(=S)[nH]c3c2c1 (stereo not given) | 3% | -35 | -2% | 0%
CCOC(=O)C(CC)Sc1ccc2nnc(-c3cccnc3)n2n1 (stereo not given) | 18µM* | 0 | -17% | -1%
CC(C)OC(=O)CNc1n[nH]c(=S)[nH]c1=O | 5µM* | -39 | 2% | -2%
COc1ccc(NC(=O)Nc2cc(C(=O)NCc3ccc(C)cc3)ccc2N2CCCC2)cc1 | 7% | -11 | x | x
COc1ccc(CCNC(=O)C(=O)NCC(c2ccc3c(c2)OCO3)N2CCOCC2)cc1OC (stereo not given) | 0% | 12 | x | x
O=C(NC1CCS(=O)(=O)C1)/C(=C/c1ccco1)NC(=O)c1ccccc1 (stereo not given) | -2% | -72* | -2% | -1%
O=C(O)c1ccccc1NS(=O)(=O)c1cccc(C(F)(F)F)c1 | 0% | 21 | u | 0%
O=C(Cc1ccccc1F)Nc1nc(-c2ccc(F)cc2)cs1 | -1% | -93* | u | 0%
CN1CCN(C(=O)C23CC4CC(C)(CC(C)(C4)C2)C3)CC1 | 1% | 3 | -13% | -1%
COc1cccc(NC(=O)Cn2c3ccc(OC)cc3c3nc4n(c(=O)c32)CCS4)c1 | 10µM* | 4 | -11% | 0%
Cc1ccc(S(=O)(=O)Nc2ccccc2C=Nc2cccc(C)c2C)cc1 | -3% | -66* | 5% | 0%

Assay outcomes (PubChem BioAssay)
